This is an account of results in PubChem BioAssay (Tox21).

Molecules are shown by their SMILES. “And” between values parts separate entries of the source, which are not always exact repeats. Equal entries are not always repeated. More than one record can exist for a structure, and the calls need not agree. The source made the active and inactive calls. Unless noted, the call rests on the fitted dose curve; in most records, active means well fitted curve in the direction sought with a large enough effect in the repeat runs; inconclusive means weak or mixed curves; inactive means no such curve, though single readings can be large; an effect the other way counts as inactive or inconclusive.

Experiment [1] in a line: qHTS assay to identify small molecule antagonists of the glucocorticoid receptor (GR) signaling pathway - cell viability counter screen (AID 720693). Further: nearly all actives have a fitted effect of over 55% in size.
A short description of experiment [2]: qHTS assay for identifying genotoxic compounds that show differential cytotoxicity against isogenic chicken DT40 cell lines with known DNA damage response pathways - wild type cell line (AID 743012). Further: nearly all actives have a fitted effect of over 60% in size. The method in brief:
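Viability by ATP luminescence (CellTiter-Glo, 30 min RT) after 40 h compound treatment at 37 C/5% CO2, using 300 parental DNA repair-proficient DT40 cells per well.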

Experiment [3] can be described thus: qHTS assay for identifying genotoxic compounds that show differential cytotoxicity against isogenic chicken DT40 cell lines with known DNA damage response pathways - Rad54/Ku70 mutant cell line (AID 743015). Further: nearly all actives have a fitted effect of over 60% in size. Further: potency means the concentration at half of the fitted maximal effect.
A short description of experiment [4]: qHTS assay to identify small molecule antagonists of the androgen receptor (AR) signaling pathway using the MDA cell line - cell viability counter screen (AID 743041; further: nearly all actives have a fitted effect of over 45% in size). The gist of the method: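 Viability read by CellTiter-Fluor fluorescence in the same wells as the antagonist screen, added after 15.5 h of a 16 h, 37C exposure. Human breast carcinoma MDA-kb2 AR-luc cells, compounds co-dosed with agonist R1881.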

Experiment [5] is described as follows: qHTS assay to identify small molecule antagonists of the thyroid receptor (TR) signaling pathway (AID 743065). Further: series mostly up to about 70 µM; nearly all actives have a fitted effect of over 55% in size. The gist of the method: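 Antagonism measured as loss of luciferase signal in GH3 cells stably carrying a TRE-luciferase reporter, co-treated with compound and T3 (1 nM final) for 23.5 h at 37 C. Viability was read in the same well by CellTiter-Fluor.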

Experiment [6] has as its system thyroid hormone receptor (rat, GH3 cells). Nature of the experiment: qHTS assay to identify small molecule agonists of the thyroid receptor (TR) signaling pathway (AID 743066; calls by dose curve; further: potency means the concentration at half of the fitted maximal effect).
Experiment [7] deals with Estrogen receptor (Homo sapiens) (UniProt P03372). The experiment in a line: qHTS assay to identify small molecule antagonists of the estrogen receptor alpha (ER-alpha) signaling pathway (AID 743069; active means well fitted curve in the direction sought with a large enough effect in the signal ratio in the repeat runs, not every such curve was filed as active; inconclusive means weak or mixed curves, or effect the other way; inactive means no such curve, though single readings can be large or run the other way; the % refers to the signal ratio; further: potency means the concentration at half of the fitted maximal effect). The gist of the method: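 Antagonist mode: compounds in DMSO were co-added with 17beta-estradiol to ER-alpha-bla HEK293 cells (2% charcoal-stripped serum) and left 18 h at 37C. Reporter inhibition was measured as FRET fluorescence after 2 h LiveBLAzer substrate at room temperature.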

The nature of experiment [8]: qHTS assay to identify small molecule antagonists of the estrogen receptor alpha (ER-alpha) signaling pathway - cell viability counter screen (AID 743074; calls by dose curve;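 further: HEK293 cells carrying ER-alpha-UAS-bla reporter stimulated with 17beta-estradiol; nearly all actives have a fitted effect of over 45% in size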).
Experiment [9] concerns the target Estrogen receptor (Homo sapiens) (UniProt P03372). Nature of the experiment: qHTS assay to identify small molecule agonists of the estrogen receptor alpha (ER-alpha) signaling pathway (AID 743075; calls by dose curve;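 further: HEK293 GripTite cells with ER-alpha and UAS-driven beta-lactamase reporter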).
Experiment [10] shares this target. Nature of the experiment: qHTS assay to identify small molecule agonists of the estrogen receptor alpha (ER-alpha) signaling pathway using the BG1 cell line (AID 743079). Further: nearly all actives have a fitted effect of over 20% in size.
Experiment [11] in a line: qHTS assay to identify small molecule antagonists of the estrogen receptor alpha (ER-alpha) signaling pathway using the BG1 cell line (AID 743080; calls by dose curve;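 further: BG1 cells stimulated with 17beta-estradiol alongside compound; series mostly up to about 70 µM; nearly all actives have a fitted effect of over 25% in size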). The method in brief: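 Quantitative HTS on the Tox21 10K library: BG1 cells with endogenous ER-alpha and ERE-luciferase reporter, 17beta-estradiol stimulation, 21.5 h compound exposure, luminescence endpoint with parallel fluorescence cytotoxicity counter-read.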

Experiment [12] in a line: qHTS assay to identify small molecule antagonists of the estrogen receptor alpha (ER-alpha) signaling pathway using the BG1 cell line - cell viability counter screen (AID 743081).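 Further: compound given together with 17beta-estradiol as the ER stimulus; series mostly up to about 70 µM; nearly all actives have a fitted effect of over 45% in size.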
Experiment [13] concerns the target Aromatase (Homo sapiens) (UniProt P11511). The experiment in a line: qHTS assay to identify aromatase inhibitors (AID 743083). Further: series mostly up to about 70 µM; nearly all actives have a fitted effect of over 55% in size.
The nature of experiment [14]: qHTS assay to identify small molecule antagonists of the androgen receptor (AR) signaling pathway - cell viability counter screen (AID 743033; further: nearly all actives have a fitted effect of over 45% in size).
Experiment [15] is described as follows: qHTS assay to identify small molecule antagonists of the thyroid receptor (TR) signaling pathway - cell viability counter screen (AID 743064). Further: nearly all actives have a fitted effect of over 50% in size. The method in brief:
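Counter screen for cytotoxicity: compound plus T3 (1 nM final) on GH3.TRE-Luc cells, 23.5 h at 37 °C, then fluorescence viability readout with CellTiter-Fluor.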

The target in experiment [16] is Androgen receptor (Homo sapiens) (UniProt P10275). The experiment in a line: qHTS assay to identify small molecule agonists of the androgen receptor (AR) signaling pathway (AID 743036; active means well fitted activation curve with a large enough effect in the signal ratio in the repeat runs, with a control signal flat, not every such curve was filed as active; inconclusive means weak or mixed curves, or effect the other way; inactive means no such curve, though single readings can be large or run the other way; the % refers to the signal ratio). The gist of the method:
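In this Tox21 qHTS, 2,000 HEK293 AR-bla cells per well were incubated with compounds for 16 h at 37C and 5% CO2. Fluorescence intensity was recorded 2 h after adding LiveBLAzer B/G FRET substrate at room temperature.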

For experiment [17] the target is unchanged. The experiment in a line: qHTS assay to identify small molecule agonists of the androgen receptor (AR) signaling pathway using the MDA cell line (AID 743040; further: nearly all actives have a fitted effect of over 20% in size). The gist of the method:
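Luciferase agonist assay: 16 h compound exposure at 37C without CO2 in MDA-kb2 AR-luc cells, whose MMTV promoter responds to both AR and GR. Luminescence measured after 30 min room-temperature incubation with ONE-Glo.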

For experiment [18] the target is unchanged. Nature of the experiment: qHTS assay to identify small molecule antagonists of the androgen receptor (AR) signaling pathway using the MDA cell line (AID 743042; further: nearly all actives have a fitted effect of over 55% in size). The gist of the method: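 Antagonist mode: compounds plus R1881 agonist added to MDA-kb2 AR-luc cells, incubated 16 h at 37C. Luciferase reporter luminescence quantified, with multiplexed CellTiter-Fluor readout for cell viability.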

For experiment [19] the target is unchanged. The experiment in a line: qHTS assay to identify small molecule antagonists of the androgen receptor (AR) signaling pathway (AID 743035; active means well fitted inhibition curve with a large enough effect in the signal ratio in the repeat runs, not every such curve was filed as active; inconclusive means weak or mixed curves, or effect the other way; inactive means no such curve, though single readings can be large or run the other way; the % refers to the signal ratio). The method in brief:
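Antagonist mode: AR-bla HEK293 cells co-treated with test compounds and agonist R1881 for 16 h at 37C, 5% CO2. Beta-lactamase activity read as FRET fluorescence after 2 h room-temperature substrate loading.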

Chain of Androgen receptor (Homo sapiens) (P10275 whole entry, looked up): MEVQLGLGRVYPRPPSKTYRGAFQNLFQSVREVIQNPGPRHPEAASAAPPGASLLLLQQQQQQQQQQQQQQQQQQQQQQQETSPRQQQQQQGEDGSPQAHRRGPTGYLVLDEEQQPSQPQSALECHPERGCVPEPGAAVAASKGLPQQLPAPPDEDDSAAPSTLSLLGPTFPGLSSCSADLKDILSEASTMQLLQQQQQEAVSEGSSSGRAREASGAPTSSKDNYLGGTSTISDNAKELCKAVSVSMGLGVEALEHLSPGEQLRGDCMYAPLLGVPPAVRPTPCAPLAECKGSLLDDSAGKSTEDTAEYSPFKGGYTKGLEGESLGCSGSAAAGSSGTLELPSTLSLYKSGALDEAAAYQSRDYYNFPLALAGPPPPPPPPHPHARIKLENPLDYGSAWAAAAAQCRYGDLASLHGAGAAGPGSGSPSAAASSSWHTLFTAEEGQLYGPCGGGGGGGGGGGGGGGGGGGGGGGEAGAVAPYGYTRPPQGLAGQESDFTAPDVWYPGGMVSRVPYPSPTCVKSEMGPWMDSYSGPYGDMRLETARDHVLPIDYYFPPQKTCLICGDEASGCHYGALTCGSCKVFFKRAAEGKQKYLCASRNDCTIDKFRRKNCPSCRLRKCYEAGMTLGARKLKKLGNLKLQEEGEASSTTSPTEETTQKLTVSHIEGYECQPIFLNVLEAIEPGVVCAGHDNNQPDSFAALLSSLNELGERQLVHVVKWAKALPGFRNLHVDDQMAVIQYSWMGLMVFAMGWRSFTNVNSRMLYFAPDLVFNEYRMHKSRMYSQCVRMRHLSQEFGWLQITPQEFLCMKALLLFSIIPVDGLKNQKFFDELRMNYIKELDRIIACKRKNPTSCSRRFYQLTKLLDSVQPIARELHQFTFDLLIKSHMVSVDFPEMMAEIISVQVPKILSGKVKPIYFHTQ
Chain of Aromatase (Homo sapiens) (P11511 whole entry, looked up): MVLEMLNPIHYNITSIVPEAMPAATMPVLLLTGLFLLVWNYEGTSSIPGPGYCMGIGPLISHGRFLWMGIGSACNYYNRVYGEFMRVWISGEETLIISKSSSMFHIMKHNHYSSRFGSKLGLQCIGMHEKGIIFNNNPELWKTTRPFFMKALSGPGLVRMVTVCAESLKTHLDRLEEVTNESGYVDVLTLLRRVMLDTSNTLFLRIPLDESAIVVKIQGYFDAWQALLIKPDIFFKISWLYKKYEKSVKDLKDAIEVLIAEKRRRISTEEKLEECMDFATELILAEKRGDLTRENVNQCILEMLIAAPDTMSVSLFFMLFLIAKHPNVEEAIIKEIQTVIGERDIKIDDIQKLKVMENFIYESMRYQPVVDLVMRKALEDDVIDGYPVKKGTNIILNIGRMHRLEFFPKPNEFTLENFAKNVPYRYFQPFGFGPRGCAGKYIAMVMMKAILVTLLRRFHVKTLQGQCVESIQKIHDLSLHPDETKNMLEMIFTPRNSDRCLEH
Chain of Estrogen receptor (Homo sapiens) (P03372 whole entry, looked up): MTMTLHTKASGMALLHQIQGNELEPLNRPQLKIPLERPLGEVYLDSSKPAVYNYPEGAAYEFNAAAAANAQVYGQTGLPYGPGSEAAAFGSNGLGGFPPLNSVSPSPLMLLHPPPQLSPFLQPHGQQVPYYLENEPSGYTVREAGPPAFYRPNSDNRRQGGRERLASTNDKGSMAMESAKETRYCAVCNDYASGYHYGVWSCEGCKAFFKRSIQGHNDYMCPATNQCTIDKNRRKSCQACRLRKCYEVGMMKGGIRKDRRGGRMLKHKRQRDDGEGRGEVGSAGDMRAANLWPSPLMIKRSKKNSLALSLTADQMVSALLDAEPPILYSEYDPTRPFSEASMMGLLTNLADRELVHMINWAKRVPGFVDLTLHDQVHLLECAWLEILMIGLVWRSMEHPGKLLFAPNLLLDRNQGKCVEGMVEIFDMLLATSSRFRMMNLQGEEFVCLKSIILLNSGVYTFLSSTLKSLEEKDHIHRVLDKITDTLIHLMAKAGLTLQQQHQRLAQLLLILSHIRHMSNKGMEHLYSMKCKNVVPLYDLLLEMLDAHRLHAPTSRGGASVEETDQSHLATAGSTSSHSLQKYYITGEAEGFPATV

With `ClC(Cl)c1ccccc1`, the Potency result in experiment [1], in experiment [2], in experiment [3], in experiment [5], in experiment [6] and in [7] was “inactive” each time. Besides, the Potency result in experiment [10] and in experiment [13] was “inactive” in each case. Moreover, the compound was called inactive in [4], in experiment [8], in experiment [9], in [11] and in [12].

For the compound `CCOC(=O)CC(SP(=O)(OC)OC)C(=O)OCC` (configuration not stated), the Potency result in experiment [1], in experiment [2], in experiment [3], in experiment [15], in experiment [5] and in experiment [6] was “inactive” in each case. The Potency entry in [13] is “inactive”. For the same compound, the outcome in experiment [14], in experiment [4] and in [12] was inactive.

Consider `O=[N+]([O-])c1ccc(Cl)cc1`, for which the Potency result in experiment [1], in experiment [2], in experiment [3], in experiment [15], in experiment [5] and in [6] was “inactive” each time. Besides, the Potency entry in experiment [13] is “inactive”. The result in experiment [4], in [8] and in experiment [12] was inactive.

As to `Nc1nc(N)nc(NC2CC2)n1`, the Potency result in [1], in experiment [2], in [15], in [5], in [6] and in experiment [13] was “inactive” each time. The Potency result in experiment [3] is “inactive and 61.1 µM (active)”. Moreover, the result in experiment [4], in [8] and in [12] was inactive.

With `CCOc1ccc(N)cc1`, the Potency result in experiment [1], in [2], in [15], in [5], in [6] and in [7] was “inactive” in each case. Further, the Potency entry in experiment [10] and in experiment [13] was “inactive” throughout. For the same compound, in [3], the Potency was 61.3 µM (active) and inactive. In addition, the outcome in [4], in [8], in experiment [9], in experiment [11] and in experiment [12] was inactive.

Take `C=C(C)C(=O)OCC(CC)CCCC` (configuration not stated): the Potency result in experiment [1], in [2], in [3], in experiment [5], in [6] and in experiment [7] was “inactive” throughout. For the same compound, the Potency result in experiment [10] and in experiment [13] was “inactive” each time. The outcome in [14], in experiment [4], in experiment [8], in experiment [9], in [11] and in experiment [12] was inactive.

Regarding `Cc1ccccc1N`, the Potency result in experiment [1], in [2], in experiment [3], in [15], in experiment [5] and in [6] was “inactive” throughout. Further, the Potency result in [13] is “inactive”. Further, the compound was called inactive in experiment [4], in experiment [8] and in [12].

With `CC(C)CCCCCCOC(=O)c1ccccc1C(=O)OCCCCCCC(C)C`, the Potency entry in experiment [1], in experiment [2], in experiment [3], in experiment [18], in experiment [15] and in [5] was “inactive” in each case. The Potency entry in [6], in experiment [7], in experiment [10] and in experiment [13] was “inactive” in each case. Moreover, the outcome in experiment [16], in experiment [17], in experiment [4], in experiment [8], in experiment [9] and in experiment [11] was inactive. In addition, the compound was classed as inactive in experiment [12].

As to `CN(C)C(=O)C(c1ccccc1)c1ccccc1`, the Potency entry in experiment [1], in [2], in experiment [3], in experiment [15], in experiment [5] and in experiment [6] was “inactive” each time. Further, the Potency entry in experiment [13] is “inactive”. The result in [14], in [4], in [8] and in experiment [12] was inactive.

In the case of `Oc1c(Br)cc(Br)cc1Br`, the Potency entry in experiment [1], in experiment [2], in experiment [3], in experiment [15], in [5] and in experiment [6] was “inactive” throughout. For the same compound, the Potency result in experiment [10] and in experiment [13] was “inactive” throughout. The compound was called inactive in experiment [4], in experiment [8], in experiment [9], in [11] and in experiment [12]. For the same compound, in experiment [7], the Potency entry was “inactive and 61.8 µM [inconclusive] (active)”.

In the case of `C/C=C/c1ccc2c(c1)OCO2`, the Potency result in [1], in experiment [2], in [3], in [15], in experiment [5] and in experiment [6] was “inactive” each time. Moreover, the Potency result in experiment [13] was “inactive”. In addition, the call in experiment [14], in [4], in experiment [8] and in [12] was inactive.

Turning to `CNC(=O)O/N=C/C(C)(C)S(C)(=O)=O`, the Potency entry in [1], in experiment [2], in experiment [3], in experiment [19], in [18] and in [15] was “inactive” in each case. For the same compound, the Potency entry in experiment [5], in experiment [6], in experiment [7], in experiment [10] and in experiment [13] was “inactive” each time. Further, the compound was classed as inactive in experiment [16], in experiment [17], in experiment [4], in experiment [8], in experiment [9] and in [11]. Further, the call in [12] was inactive.

For the compound `CC(=O)C1CCOC1=O` (configuration not stated), the Potency entry in experiment [1], in experiment [2], in experiment [3], in experiment [15], in [5] and in [6] was “inactive” throughout. Further, in experiment [13], the Potency entry was “inactive”. Further, the result in experiment [4], in [8] and in experiment [12] was inactive.

On to `O=[N+]([O-])c1ccc(Cl)c(Cl)c1`, for which the Potency result in experiment [1], in experiment [2], in experiment [3], in experiment [15], in experiment [5] and in [6] was “inactive” each time. The Potency entry in [7], in experiment [10] and in [13] was “inactive” in each case. In addition, the call in experiment [4], in [8], in [9], in [11] and in [12] was inactive.

Regarding `Cc1ccc(N)cc1`, the Potency result in experiment [1], in experiment [2], in experiment [3], in experiment [15], in experiment [5] and in [13] was “inactive” throughout. Further, the compound was classed as inactive in experiment [14], in experiment [4], in experiment [8] and in experiment [12]. The Potency result in experiment [6] was “inactive and 77 µM (active)”.
